# High-throughput results from PubChem.
# In the library only some 3.9% were active in any assay of this set; here they are far more common.
# BoNT F protease: BoNT/F light chain protease inhibitors, primary screen, biochemical, flow cytometry, MLPCN library. Botulinum neurotoxin type F light chain protease (Clostridium botulinum). inhibition, % at 10 µM. Multiplex microsphere protease cleavage assay. AID 588497, 2011. actives 0.22% (n = 360,000); in the data active means inhibition above about 35%, passing the limit was not always enough; inconclusive means no clear call, values can overlap the other calls; further: plate controls were buffer without enzyme for full effect and enzyme alone for no effect
# Anthrax LF prot: Bacillus anthracis LF protease inhibitors, primary screen, biochemical, multiplex microsphere, MLPCN library; multiplex microsphere protease cleavage assay; Lethal factor (Bacillus anthracis), P15917; actives 0.12% (n = 360,000); inhibition, % at 10 µM; further: plate controls were buffer without enzyme for full effect and enzyme alone for no effect
# BH1578 lux ind: inducers of Vibrio cholerae quorum light production without autoinducers, primary screen, BH1578 luxS cqsA deficient, single point | V. cholerae BH1578 lux reporter, luminescence, 6 h | activation, % at 18.7 µM | actives 0.16% (n = 350,000) | AID 588436, 2011; in the data active means activation mostly above about 9.7%, no sharp cut-off; inconclusive means no clear call, values can overlap the other calls; inactive means mostly below about 3.7%
# MazEF act: activators of E. coli MazEF toxin-antitoxin RNase, primary screen, biochemical, fluorescence, uHTS. FAM/BHQ RNA-DNA oligo cleavage fluorescence, 5 h. actives 0.32% (n = 350,000). Endoribonuclease toxin MazF (Escherichia coli (strain K12)), P0AE70. activation, % at 20 µM; in the data active means activation above about 50%
# Target sequence (P0AE70 whole entry, looked up): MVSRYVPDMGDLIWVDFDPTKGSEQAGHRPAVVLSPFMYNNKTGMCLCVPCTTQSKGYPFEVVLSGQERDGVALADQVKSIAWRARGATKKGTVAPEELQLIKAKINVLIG
# BoNT A protease: BoNT/A light chain protease inhibitors, primary screen, biochemical, flow cytometry, MLPCN library | Botulinum neurotoxin type A light chain protease (Clostridium botulinum A str. ATCC 3502) | multiplex microsphere protease substrate cleavage | inhibition, % at 10 µM | actives 0.17% (n = 360,000) | AID 588499, 2011; further: plate controls were buffer without enzyme for full effect and enzyme alone for no effect
# Bead autofluor: flagged as autofluorescent in microsphere protease counterscreen; actives 3.1% (n = 360,000); fluorescence intensity (no concentration beside the values); compound autofluorescence counterscreen, microsphere flow cytometry; stronger effect = higher value; in the data active means fluorescence intensity above about 16000; inconclusive means no clear call, values can overlap the other calls
# An asterisk follows results filed as active; i = inactive; ? = inconclusive; · = not tested or not shown; + = active, no number. Unless noted, no stated cut-off is given here; in the data, active means inhibition above about 30%; inconclusive means no clear call, values can overlap the other calls; inactive means below that.
SMILES,BoNT F protease,Anthrax LF prot,BH1578 lux ind,MazEF act,BoNT A protease,Bead autofluor
CCOC(=O)C1CCN(C(=O)N(C)C)CC1,1,-3,0,-7,0,23160*
COc1cc(NC(=O)C2CCCCC2)c(OC)cc1NC(=O)c1ccco1,-3,3,9,-8,-2,7119
COc1ccccc1N(CC(=O)Nc1ccccc1C(F)(F)F)S(=O)(=O)c1cccs1,-12,0,-8,-6,-2,9341
CCOC(=O)c1cnn(-c2c(Cc3ccccc3)c(C)nc3c(-c4ccccc4)c(C)nn23)c1N,4,0,0,-5,4,22024*
O=C(/C=C\Nc1ccc2c(c1)OCO2)c1ccc(Cl)s1,-11,-1,-2,86*,1,4355
O=C(Nc1ccc(S(=O)(=O)NCc2ccccc2)cc1)c1ccccc1[N+](=O)[O-],2,0,0,116*,-1,2471
CCC(C)n1c(OC)nc2c1c(=O)n(C)c(=O)n2C (stereo not given),-10,-4,0,8,-1,4480
CC1CCCN(C(=O)CSc2cnc3ccccc3n2)C1 (stereo not given),-4,-1,-2,-1,0,19588*
CCCc1nc2scc(-c3ccccc3)c2c(=O)n1N,0,-1,1,5,-2,23965*
S=C1SCN(Cc2cccnc2)CN1Cc1ccccc1,-12,-3,5,-2,0,4192
O=C(NNC(=O)c1ccc([N+](=O)[O-])cc1C(=O)O)c1ccncc1,?,-1,i,-1,-2,4210
CCN(CC)c1ccc(/C=C(/C#N)c2nc3ccc(C)cc3[nH]2)c(OC(C)C)c1,64*,-4,i,-168,-3,27707*
CC1/C(=N/O)CC(c2ccccc2)N(C)C1c1ccccc1 (stereo not given),-2,-1,7,2,0,5753
CC1(C)Cc2cccc(OCC(=O)Nc3ccccc3C(F)(F)F)c2O1,9,-2,-1,-1,-5,?
COc1ccc(CNC(=O)C(C)n2ccc3cc(S(=O)(=O)N4CCCCCC4)ccc32)cc1 (stereo not given),-19,2,i,5,-4,7524
COc1ccc(CNc2nc(NCc3ccc(OC)c(OC)c3)n(C(=O)c3cccs3)n2)cc1OC,0,2,i,-1,0,6091
CCc1nc2scc(-c3ccc(C)cc3)c2c(=O)n1N,1,-1,0,-3,-1,2177
COCCNC(=O)c1cc2c(c(-c3cccc(-c4cc5ccccc5o4)c3)n1)[C@H](CCO)N(S(=O)C(C)(C)C)C2 (stereo not given in full),-22,-2,·,·,0,6691
C[C@H](NC(=O)c1ncn2c1C(=O)NC[C@H]2C)c1ccccc1,-9,-1,0,-2,0,3617
CC(C)CCN1C(=O)CCC1(C)C(=O)NC1CCCCCC1 (stereo not given),-1,1,-4,6,0,9546
COC(=O)/C(=C(/F)Sc1cc(C)c(O)c(C)c1)C(F)(F)F,0,0,0,9,0,22354*
CCCCOc1ccc(-c2nc(=S)[nH][nH]2)cc1,0,-1,0,5,?,16673*
O=C(OCc1cn([C@H]2C[C@H](c3ccc(Cl)cc3)N(Cc3cccs3)C[C@@H]2O)nn1)c1ccccc1,-7,3,-1,-4,0,3945
CCOc1ccc(NC(=O)COc2ccc(-n3cnnn3)cc2)cc1,?,?,2,1,?,5638
Cc1cc(=O)[nH]c(SCc2nc3ncccn3c2Br)n1,-4,-1,3,5,-2,24282*
SMILES,BoNT F protease,Anthrax LF prot,BH1578 lux ind,MazEF act,BoNT A protease,Bead autofluor
COCCCNC(=O)C1C2C=CC3(CN(Cc4ccc(C)cc4)C(=O)C13)O2 (stereo not given),-1,-2,0,2,-1,23422*
COc1cc(CN2CCN(c3cccc(Cl)c3)CC2)cc(OC)c1OC,-7,-2,0,-3,-6,25470*
O=C(OCCN1CCN(c2ncc(C(F)(F)F)cc2Cl)CC1)c1ccc(Cl)cc1,-5,-1,·,-14,0,2795
c1csc(-c2nnc(-c3ccc(N4CCOCC4)cc3)o2)c1,2,-2,-6,2,1,20353*
COC(=O)CSc1nc(C)cc(Oc2ccccc2)n1,-1,-2,0,11,-1,5956
CCc1cc(C(=O)Nc2ccccc2)cs1,-4,-2,i,7,-2,16734*
Cn1c(=O)c(=O)n(C)c2cc(S(=O)(=O)N3CCCCCC3)ccc21,-2,-4,0,2,?,19386*
CCOC(=O)c1cnn(-c2cc(C(C)(C)C)nc3c(-c4ccccc4)c(C)nn23)c1N,-11,-4,-1,-16,?,26542*
CCCCCCC1CC(C)(/C(C)=N/NC(N)=O)OC1=O (stereo not given),6,2,1,-3,5,18949*
CCOC(=O)c1cc(C)sc1N1C(=O)C2C3C=CC(C3)C2C1=O (stereo not given),-4,0,30*,6,-2,24106*
Cc1cc(C)c(C(=O)COC(=O)Cn2c(C)csc2=O)cc1C,2,2,i,-6,1,5096
CCOC(=O)C1=CCC(c2ccc(C)cc2)N(S(=O)(=O)c2ccc(C)cc2)C1 (stereo not given),-17,-10,·,·,-1,4352
C=C(C)C1CC=C(C)/C(=N/NC(=O)CNc2ccc(OCC)cc2)C1 (stereo not given),0,-13,i,14,?,21006*
CCOC(=O)[C@]12CCC=C1N(Cc1ccc3c(c1)OCO3)C(=O)[C@H](CC(=O)NCCCN1CCCC1=O)C2,-2,-7,·,·,0,5769
CCOC(=O)C1CCN(C(=S)Nc2cc(OC)c(OC)cc2C(=O)OC)CC1,1,1,0,5,0,20685*
CCOC(=O)CSc1nc2c(sc(=S)n2Cc2ccco2)c(=O)n1-c1ccc(F)cc1,-5,-5,i,-3,?,16594*
Cc1cc(C)n(C(=O)c2c([N+](=O)[O-])c(C)nn2C)n1,-4,-1,i,7,-4,24146*
Cc1ccc2cc(C#N)c(N3CCCN(C(=O)C4CCCO4)CC3)nc2c1C (stereo not given),10,13,3,-1,13,16171*
CC(C)CNC(=O)C(=O)NC1CCCC1,-6,-3,-1,8,0,3146
O=C(COC(=O)Cc1cccs1)NCC(=O)Nc1ccc(F)cc1,-3,4,i,1,0,3858
CC12CC3(C)CC(C)(C1)CC(C(=O)NC1=NCCS1)(C2)C3,-18,-3,i,-8,?,23810*
Cc1nnc2c3ccccc3c(-c3ccccc3)nn12,-5,1,i,10,0,11084
